Bioassay records deposited in PubChem BioAssay by several laboratories.
A selection: hits, their analogues and other compounds. The true share with any hit is near 9.6%.
Insulin prom up: MIN6 insulin promoter up-regulation | actives 0.3% (n = 190,000) | z-score at 5 µM | MIN6 insulin promoter-GFP reporter, high-content imaging; hits give high values;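 active means z-score above 3 at 5 µM with at least 500 cells counted in the well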
Autophagy mod: modulators of autophagy. calls only at 10 µM (by protocol). MEF GFP-LC3 puncta imaging; test concentration mostly 10 µM. actives 0.98% (n = 190,000);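 active means percentage of spot-positive cells more than 3 SD above its plate mean, without a fluorescence outlier flag or 80% toxicity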
INS promoter inh: TRM-6 insulin promoter activity inhibition | TRM-6 cells (human fetal islet line), insulin promoter-eGFP reporter, imaging; reporter expression induced with tamoxifen | inhibition, % at 2 µM | actives 0.9% (n = 130,000) | AID 1273;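 active means inhibition above the mean plus 3 SD, with well images judged a real hit on visual review, cut at about 60% in these data, passing the limit was not always enough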
bCat KO growth: beta-catenin-lacking colon tumor cell growth suppression; HCT116 beta-catenin knockout viability, CellTiter-Glo, 60 h; hits give low values; viability, % at 10 µM; actives 1.5% (n = 140,000); AID 818;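 active means viability at or under a set limit, the compound median less 4 SD, cut at about 6% in these data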
PTEN del growth: PTEN-deleted cell growth suppression; HCT116 PTEN-null viability, CellTiter-Glo, 60 h; hits give low values; viability, % at 10 µM; actives 1.2% (n = 140,000); AID 827;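 active means viability at or below a set limit, 4 SD under the median of all tested compounds, cut at about 3.7% in these data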;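 further: PTEN knockout HCT116 line with beta catenin targeted HCT116 as companion control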
L major viab: Leishmania major promastigote growth inhibition; Leishmania major promastigotes, resazurin fluorescence viability; inhibition, % at 10 µM; actives 9% (n = 200,000); AID 1063; in the data active means inhibition above about 50%;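 further: promastigotes grown with compound for 44 hours at 28 °C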
Large screens that a line does not name were inactive.

CC(C)C(=O)NNS(=O)(=O)c1ccccc1[N+](=O)[O-]	L major viab 54
Cc1ccc(S(=O)(=O)N2CCOCC2)cc1NC(=O)CSc1n[nH]c(N)n1	none (no result: bCat KO growth, PTEN del growth)
CCCNC(=O)COC(=O)/C=C/c1ccc2c(c1)OCO2	none
Cc1ccc(-c2[nH]nc3c2C(c2cccnc2)C(C#N)=C(N)O3)cc1 (stereo unspecified)	L major viab 70.9 (no result: Insulin prom up, INS promoter inh)
O=C(/C=C/c1ccc(N2CCC(c3ccccc3)=N2)cc1)c1ccccc1	Autophagy mod inconclusive (no result: Insulin prom up, bCat KO growth, PTEN del growth)
COc1ccccc1NC(=O)C(=O)N/N=C/c1ccc([N+](=O)[O-])s1	L major viab 100.5 (no result: INS promoter inh, bCat KO growth, PTEN del growth)
CCOc1cccc(OCCOCCN(C)C)c1	none
O=C(Nc1ccc(F)c(Cl)c1)N1CCCC1	L major viab 99 (no result: INS promoter inh, bCat KO growth, PTEN del growth)
NNc1nc2ccc(Cl)cc2s1	none (no result: INS promoter inh)
O=C1NC(c2cccs2)Nc2sc3c(c21)CCCC3 (stereo unspecified)	none
Cc1ccc(S(=O)(=O)Oc2ccc(C)cc2/C=N/N=C2\NC(=O)C(C)S2)cc1 (stereo unspecified)	INS promoter inh 79.0 (no result: Insulin prom up)
CC1=NN(C(C#N)c2ccccc2)C(c2ccccc2)C1 (stereo unspecified)	none (no result: Autophagy mod, INS promoter inh, bCat KO growth, PTEN del growth, L major viab)
O=S(=O)(NC(=NCc1ccccc1)c1ccc(F)cc1)c1ccc(Cl)cc1	none (no result: INS promoter inh, bCat KO growth, PTEN del growth)
COC(=O)[C@@]1(Cc2ccccc2)[C@@H]2C(=CC(=O)[C@H]2CC(=O)C(=O)N(C)C)CN1C(=O)c1ccccc1	bCat KO growth 2.4, PTEN del growth 1.7, L major viab 99.8
CCOC(=O)c1nc(N2CCN(C(=O)OCC)CC2)c2c3c(sc2n1)CCCC3	Autophagy mod active (no result: INS promoter inh)
CCOC(=O)c1cnc2ccccc2c1NCCO	none
NNC(=O)COc1ccccc1F	none
COC(=O)C1=C(C(=O)OC)N2C=CC=CC2(C)C(C(=O)OC)=C1C(=O)OC (stereo unspecified)	none (no result: Insulin prom up)
Cc1ccc(S(=O)(=O)C(NC(=O)c2ccccc2)=C(Cl)Cl)cc1	L major viab 62 (no result: Insulin prom up, bCat KO growth, PTEN del growth)
Cc1cccc(CC(=O)N2CCC(N3CCC(C(=O)N4CCOCC4)CC3)CC2)c1	none (no result: INS promoter inh, bCat KO growth, PTEN del growth)
CC1CN(C2CCN(S(=O)(=O)c3ccc4ccccc4c3)CC2)CC(C)O1 (stereo unspecified)	L major viab 94 (no result: INS promoter inh, PTEN del growth)
O=C1CC(c2cc([N+](=O)[O-])ccc2Cl)c2c(ccc3ccccc23)N1 (stereo unspecified)	L major viab 92
CCN1CCN(CCc2nc3cc(NC(=O)COc4ccc(Cl)cc4)ccc3n2C)CC1	none (no result: Autophagy mod, INS promoter inh, bCat KO growth, PTEN del growth, L major viab)
Cc1ccc(-n2c(=O)c3sccc3n(CC(=O)NCc3ccco3)c2=O)cc1	none
O=C(N/N=C/c1c(-c2ccccc2)[nH]c2ccccc12)c1cccnc1	none (no result: INS promoter inh, bCat KO growth, PTEN del growth)
O=C(Cc1ccccc1)NC1CCN(Cc2ccccc2)CC1	L major viab 82 (no result: INS promoter inh, bCat KO growth, PTEN del growth)
Cc1ccc2[nH]c3c(=O)n(N)c(=O)[nH]c3c2c1	none (no result: Autophagy mod, INS promoter inh, bCat KO growth, PTEN del growth, L major viab)
Cc1ccccc1NC(=O)c1cn2c(nc3ccccc32)c(C#N)c1C	none (no result: Autophagy mod, INS promoter inh, bCat KO growth, PTEN del growth, L major viab)
Cc1[nH]n(-c2ccccc2)c(=O)c1C(C[N+](=O)[O-])c1ccc(F)cc1 (stereo unspecified)	L major viab 60
Cc1cc[n+](CC(=O)c2ccccc2)c2ccccc12	none (no result: Insulin prom up, bCat KO growth, PTEN del growth)
O=C(CCn1c(=O)sc2ccccc21)Nc1ccon1	none
CCOc1ccc(C(c2c(NC(=O)c3ccccc3)sc(C)c2C)N2CCN(C)CC2)cc1 (stereo unspecified)	L major viab 52 (no result: INS promoter inh)
Cc1ccc2[nH]c(=O)c(CN(Cc3cccs3)C(=S)NCC3CCCO3)cc2c1 (stereo unspecified)	none
Cc1ccc([N+](=O)[O-])cc1NC(=O)CN(C1CCCCC1)S(=O)(=O)c1ccc(Cl)cc1	L major viab 73.3 (no result: INS promoter inh)
COc1ccc(/C=C2/SC(=O)N(CCNC(=O)CC(NC(C)=O)c3ccccc3)C2=O)cc1 (stereo unspecified)	none (no result: Autophagy mod, INS promoter inh, bCat KO growth, PTEN del growth, L major viab)
O=C(N/N=C/c1ccc(-c2ccccc2[N+](=O)[O-])o1)c1cccnc1	L major viab 95
CCc1ccc(CN(C)C(=O)CCc2nnc(CCc3cccc(OC)c3)o2)nc1	L major viab 99.7 (no result: Insulin prom up, bCat KO growth, PTEN del growth)
CCCn1c2c(c(=N)c3c1CCC3)CCC2	none (no result: Autophagy mod, INS promoter inh, bCat KO growth, PTEN del growth, L major viab)
CC(=O)Nc1ccc(NC(=O)c2ccccc2S(=O)(=O)c2ccccc2[N+](=O)[O-])cc1	none
CCN1C(=O)C(O)(C2COC(C)(C)CC2=O)c2ccccc21 (stereo unspecified)	none
O=C(Nc1ccccc1)c1nnsc1S(=O)c1ccc(Cl)cc1 (stereo unspecified)	PTEN del growth 2.2
Nc1cc(=O)nc(SCC(=O)Nc2ccccc2)n1-c1ccccc1	none
O=C(NCc1cccnc1)c1ccccc1CCc1ccccc1	none (no result: INS promoter inh, bCat KO growth, PTEN del growth)
Cc1ccc(S(=O)(=O)N/N=C\C=C\c2ccccc2)cc1	L major viab 83
CCCNC(=O)NC(=O)COC(=O)c1oc2ccc(OCC)cc2c1C	none
COc1ccc(CCN2C(=O)NC(NC(=O)C(C)(C)C)(C(F)(F)F)C2=O)cc1OC (stereo unspecified)	none
